# Assay results taken from PubChem BioAssay (EPA / NIEHS).
# Inconclusive results are not listed. Activity calls are given as the source filed them. How the source made its calls, unless noted: active means hit-call score of the fitted dose curve at least 0.9, where 1 is the maximum; inactive means score below 0.9.
# Key:
# [1] = ACEA_ER_80hr: ACEA Biosciences xCELLigence Real-Time Cell Analysis on Estrogen Receptor Agonism for Proliferation (AID 2282667; active means hit-call score of the fitted dose curve at least 0.9, where 1 is the maximum); settings: T47D proliferation, impedance (xCELLigence), 80 h
# How it was run: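 Cell-growth kinetics were measured by impedance in T47D cells treated continuously with compound (top 100 uM final, 1:4 steps, 8 points). Activity at 80 h was scored as signal gain over the DMSO baseline.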
# [2] = ATG_CRE_CIS: Attagene CIS-FACTORIAL HepG2 Assay for human cAMP Responsive Element (CRE) binding protein 3 (AID 2282926); settings: HepG2 CRE cis-reporter, Attagene multiplexed mRNA; actives raise or lower the signal
# How it was run: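 Cells carrying cis-regulated reporter constructs respond through their own endogenous factors. After 24 h treatment, RNA is reverse-transcribed, amplified, labelled and sized by capillary electrophoresis; up- and down-regulation are both scored against vehicle.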
# [3] = molecular target: CCAAT/enhancer-binding protein beta (Homo sapiens) (UniProt P17676); test: ATG_C_EBP_CIS: Attagene CIS-FACTORIAL HepG2 Assay for human CCAAT/Enhancer Binding Protein (C/EBP) beta (AID 2282927); settings: HepG2 Attagene cis-factorial transcription factor reporter; actives raise or lower the signal
# How it was run: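 Changes in reporter mRNA, rather than exogenous chimeric receptor activity, reflect native C/EBP signalling in transfected HepG2 cells dosed for 24 h; transcripts are detected by RT-PCR and capillary electrophoresis.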
# [4] = ATG_CMV_CIS: Attagene CIS-FACTORIAL HepG2 Assay for human CMV (Internal Marker) (AID 2282928); settings: HepG2 CMV promoter reporter, transcription factor profiling; actives raise or lower the signal;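 further: endpoint acts as a background internal control marker rather than a target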
# How it was run: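 Fluorescence intensity of RT-PCR-derived reporter fragments, resolved by capillary electrophoresis, gives the signal. HepG2 liver cells bearing transfected cis-element reporters were treated 24 h; activity in either direction was fit relative to DMSO-treated controls.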
# [5] = ATG_DR4_LXR_CIS: Attagene CIS-FACTORIAL HepG2 Assay for human Liver X Receptor (LXR), DR4 submotif (AID 2282929); settings: HepG2 Attagene DR4 cis-reporter, mRNA transcription; actives raise or lower the signal
# How it was run: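 Total RNA from 24 h-treated, MRTU-transfected HepG2 cells underwent reverse transcription, PCR, fluorescent primer extension and restriction digestion before capillary electrophoresis. Both increases and decreases in reporter signal were fitted against DMSO.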
# [6] = molecular target: Aryl hydrocarbon receptor (Homo sapiens) (UniProt P35869); test: ATG_Ahr_CIS: Attagene CIS-FACTORIAL HepG2 Assay for human Aryl Hydrocarbon Receptor (Ahr) (AID 2282930); settings: HepG2 AhR cis-factorial reporter transcription; actives raise or lower the signal
# How it was run: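 HepG2, transient MRTU (cis) transfection, 24 h exposure. RNA → cDNA → PCR → 6-FAM primer extension → HpaI 2 h 37 C → CE. Fit: bidirectional, DMSO baseline.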
# [7] = ATG_AP_1_CIS: Attagene CIS-FACTORIAL HepG2 Assay for human Activator Protein 1 (AP-1) (AID 2282931); settings: HepG2 Attagene cis-factorial AP-1 reporter mRNA; actives raise or lower the signal
# How it was run: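 HepG2, transient cis-reporter transfection; 24 h; readout RT-PCR/CE fluorescence; DMSO baseline, gain and loss fitted.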
# [8] = ATG_BRE_CIS: Attagene CIS-FACTORIAL HepG2 Assay for human Bone Morphogenetic Protein (BMP) Response Element (BRE) (AID 2282933); settings: HepG2 BMP response element reporter, Attagene transcription factor profiling; actives raise or lower the signal
# How it was run: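 Gain- or loss-of-signal was derived by bidirectional fitting against DMSO controls. The signal came from reporter mRNA, measured by RT-PCR and capillary electrophoresis, in HepG2 cells transiently carrying multiple reporter units and dosed for 24 h.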
# [9] = molecular target: Retinoic acid receptor alpha (Homo sapiens) (UniProt P10276); test: ATG_DR5_RAR_CIS: Attagene CIS-FACTORIAL HepG2 Assay for human Retinoic Acid Receptor Alpha (RARE), DR5 submotif (AID 2282934); settings: HepG2 Attagene cis-factorial RARE DR5 reporter, mRNA; actives raise or lower the signal
# How it was run: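 HepG2, transient cis-reporter transfection, 24 h exposure. mRNA readout: RT-PCR, FAM label, HpaI cut, capillary electrophoresis. DMSO baseline, gain/loss fitting.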
# [10] = molecular target: Transcription factor E2F1 (Homo sapiens) (UniProt Q01094); test: ATG_E2F_CIS: Attagene CIS-FACTORIAL HepG2 Assay for human E2F Transcription Factor 1 (AID 2282935); settings: HepG2 Attagene cis-reporter, E2F reporter RNA transcripts; actives raise or lower the signal
# How it was run: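 Gain or loss of reporter transcript, fitted against DMSO, reflects E2F1-driven transcription. Transiently transfected HepG2 dosed 24 h before RNA isolation. Quantified by fluorescent RT-PCR products separated by capillary electrophoresis.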
# [11] = ATG_E_Box_CIS: Attagene CIS-FACTORIAL HepG2 Assay for human Enhancer Box (E-box) (AID 2282936); settings: HepG2 E-box cis-reporter transcription, actives raise or lower the signal
# How it was run: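 E-box-driven reporter transcripts measured in transiently transfected HepG2 after 24 h exposure: RNA reverse-transcribed, PCR-amplified, fluorescently labelled, digested and resolved by capillary electrophoresis. Gain or loss relative to DMSO.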
# [12] = ATG_M_61_CIS: Attagene CIS-FACTORIAL HepG2 Assay for M61 Transcription Factor (Internal Marker) (AID 2282937); settings: HepG2 Attagene CIS-FACTORIAL M61 internal marker reporter; actives raise or lower the signal
# How it was run: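 Transfect HepG2 with MRTUs; dose 24 h; isolate RNA; reverse-transcribe with DNase I treatment; PCR-amplify, FAM-label and cut with HpaI for 2 h at 37 C; resolve by CE. Bidirectional fitting against DMSO.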
# [13] = ATG_EGR_CIS: Attagene CIS-FACTORIAL HepG2 Assay for human Early Growth Response 1 (EGR1) (AID 2282938); settings: HepG2 Attagene CIS-FACTORIAL EGR reporter mRNA; actives raise or lower the signal
# How it was run: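 After a 24 h treatment of transiently transfected HepG2 cells, total RNA was reverse-transcribed and reporter sequences PCR-amplified, labelled and run on capillary electrophoresis. Reporters sit under cis-regulatory promoters sensing endogenous factors.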
# [14] = ATG_M_19_CIS: Attagene CIS-FACTORIAL HepG2 Assay for M19 Transcription Factor (Internal Marker) (AID 2282939); settings: HepG2 Attagene CIS-FACTORIAL M19 internal marker reporter; actives raise or lower the signal
# How it was run: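 Following a 24 h exposure, RNA from transfected HepG2 cells was reverse-transcribed, PCR-amplified with reporter-specific primers, end-labelled with 6-FAM and HpaI-digested before capillary separation. Values represent gain or loss versus DMSO.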
# [15] = ATG_ERE_CIS: Attagene CIS-FACTORIAL HepG2 Assay for Estrogen Response Element (ERE) (AID 2282940); settings: HepG2 ERE cis-reporter, Attagene RNA transcript; actives raise or lower the signal
# How it was run: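 HepG2, transient cis-reporter units, 24 h exposure. RNA isolated, oligo(dT) RT, reporter-specific PCR, FAM extension, HpaI cut, CE detection. Gain/loss-of-signal vs DMSO.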
# [16] = ATG_Ets_CIS: Attagene CIS-FACTORIAL HepG2 Assay for human Erythroblast Transformation Specific (ETS) (AID 2282941); settings: HepG2 ETS cis-reporter transcription, actives raise or lower the signal
# How it was run: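 Multiplexed reporter transcript profiling: HepG2, 24 h treatment, total RNA to cDNA, PCR, 6-FAM labelling, HpaI cut, capillary electrophoresis. Gain- or loss-of-signal fitted against DMSO.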
# [17] = molecular target: Hepatocyte nuclear factor 3-beta (Homo sapiens) (UniProt Q9Y261); test: ATG_FoxA2_CIS: Attagene CIS-FACTORIAL HepG2 Assay for human Forkhead box A2 (FOXA2) (AID 2282942); settings: HepG2 cis-reporter transcription factor activity, 24 h; actives raise or lower the signal
# How it was run: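 24 h dosing of HepG2 bearing cis-reporter constructs; mRNA readout by RT-PCR/CE fluorescence; bidirectional fit, DMSO baseline.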
# [18] = ATG_FoxO_CIS: Attagene CIS-FACTORIAL HepG2 Assay for human Forkhead box O (FoxO) (AID 2282943); settings: HepG2 Attagene cis-reporter, FoxO element, mRNA; actives raise or lower the signal
# How it was run: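 Human hepatoma HepG2 cells carry transiently introduced reporter transcription units controlled by cis promoter elements. Chemical treatment lasted 24 h, and mRNA signal was compared with DMSO.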
# [19] = ATG_GATA_CIS: Attagene CIS-FACTORIAL HepG2 Assay for human GATA Binding Protein (AID 2282944); settings: HepG2 GATA cis-element reporter, Attagene multiplex mRNA; actives raise or lower the signal
# How it was run: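 DMSO serves as negative control and baseline for bidirectional fitting of reporter mRNA changes. HepG2 cells bearing transiently transfected cis-promoter reporters were exposed 24 h; transcripts detected via RT-PCR and capillary electrophoresis.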
# [20] = ATG_AP_2_CIS: Attagene CIS-FACTORIAL HepG2 Assay for human Activator Protein 2 (AP-2) (AID 2282932); settings: HepG2 AP-2 cis-reporter, Attagene transcription factor profiling; actives raise or lower the signal
# How it was run: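 Endogenous transcription factor activity is reported through transfected multiplex reporter constructs in HepG2, after 24 h of compound exposure. Transcripts were quantified by RT-PCR and capillary electrophoresis of fluorescent fragments. Bidirectional fit against DMSO.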
# Sequence of Hepatocyte nuclear factor 3-beta (Homo sapiens) (Q9Y261 whole entry, looked up): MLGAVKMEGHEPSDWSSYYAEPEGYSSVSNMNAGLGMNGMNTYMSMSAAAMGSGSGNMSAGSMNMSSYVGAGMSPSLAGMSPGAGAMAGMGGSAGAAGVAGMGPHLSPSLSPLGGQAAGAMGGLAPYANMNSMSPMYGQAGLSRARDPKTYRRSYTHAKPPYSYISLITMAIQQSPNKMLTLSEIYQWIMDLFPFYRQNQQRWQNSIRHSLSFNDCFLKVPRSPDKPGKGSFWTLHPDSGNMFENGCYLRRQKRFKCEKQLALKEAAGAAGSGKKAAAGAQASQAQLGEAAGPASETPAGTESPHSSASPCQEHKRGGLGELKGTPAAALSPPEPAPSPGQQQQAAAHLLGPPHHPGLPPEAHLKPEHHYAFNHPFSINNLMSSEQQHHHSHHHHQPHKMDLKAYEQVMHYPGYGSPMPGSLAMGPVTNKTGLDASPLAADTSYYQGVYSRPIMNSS
# Sequence of Transcription factor E2F1 (Homo sapiens) (Q01094 whole entry, looked up): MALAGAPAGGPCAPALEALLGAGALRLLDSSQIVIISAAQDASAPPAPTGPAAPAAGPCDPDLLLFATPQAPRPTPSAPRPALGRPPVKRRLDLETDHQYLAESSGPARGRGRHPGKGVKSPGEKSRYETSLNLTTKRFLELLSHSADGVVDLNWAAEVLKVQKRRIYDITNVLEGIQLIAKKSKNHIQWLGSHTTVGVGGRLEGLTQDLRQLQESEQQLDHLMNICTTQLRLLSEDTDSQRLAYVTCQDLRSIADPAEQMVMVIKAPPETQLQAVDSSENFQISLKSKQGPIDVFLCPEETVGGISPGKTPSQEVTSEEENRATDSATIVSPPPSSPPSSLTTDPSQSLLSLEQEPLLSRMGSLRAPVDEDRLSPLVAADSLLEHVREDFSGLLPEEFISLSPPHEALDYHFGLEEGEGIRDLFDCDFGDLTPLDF
# Sequence of Aryl hydrocarbon receptor (Homo sapiens) (P35869 whole entry, looked up): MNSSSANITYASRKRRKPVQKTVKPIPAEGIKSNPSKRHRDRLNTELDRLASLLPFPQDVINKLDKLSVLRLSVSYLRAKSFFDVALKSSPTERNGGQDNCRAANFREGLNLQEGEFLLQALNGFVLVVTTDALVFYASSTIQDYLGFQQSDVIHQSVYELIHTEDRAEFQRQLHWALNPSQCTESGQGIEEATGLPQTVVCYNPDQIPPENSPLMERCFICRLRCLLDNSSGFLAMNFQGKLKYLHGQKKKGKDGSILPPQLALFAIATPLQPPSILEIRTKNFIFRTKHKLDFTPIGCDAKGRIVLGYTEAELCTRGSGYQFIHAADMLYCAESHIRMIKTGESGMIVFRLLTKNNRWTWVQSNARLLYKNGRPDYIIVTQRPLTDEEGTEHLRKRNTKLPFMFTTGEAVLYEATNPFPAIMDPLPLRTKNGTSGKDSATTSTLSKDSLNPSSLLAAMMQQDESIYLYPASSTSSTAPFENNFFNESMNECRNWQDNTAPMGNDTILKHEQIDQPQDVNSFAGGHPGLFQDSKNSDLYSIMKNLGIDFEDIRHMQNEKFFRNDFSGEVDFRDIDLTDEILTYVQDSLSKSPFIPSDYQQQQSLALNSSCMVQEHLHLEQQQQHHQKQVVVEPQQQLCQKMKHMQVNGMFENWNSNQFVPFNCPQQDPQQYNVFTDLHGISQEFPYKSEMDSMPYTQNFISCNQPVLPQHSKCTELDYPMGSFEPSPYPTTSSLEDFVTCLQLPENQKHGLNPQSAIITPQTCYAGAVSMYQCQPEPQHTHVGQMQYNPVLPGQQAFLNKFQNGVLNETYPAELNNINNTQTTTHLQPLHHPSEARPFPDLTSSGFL
# Sequence of Retinoic acid receptor alpha (Homo sapiens) (P10276 whole entry, looked up): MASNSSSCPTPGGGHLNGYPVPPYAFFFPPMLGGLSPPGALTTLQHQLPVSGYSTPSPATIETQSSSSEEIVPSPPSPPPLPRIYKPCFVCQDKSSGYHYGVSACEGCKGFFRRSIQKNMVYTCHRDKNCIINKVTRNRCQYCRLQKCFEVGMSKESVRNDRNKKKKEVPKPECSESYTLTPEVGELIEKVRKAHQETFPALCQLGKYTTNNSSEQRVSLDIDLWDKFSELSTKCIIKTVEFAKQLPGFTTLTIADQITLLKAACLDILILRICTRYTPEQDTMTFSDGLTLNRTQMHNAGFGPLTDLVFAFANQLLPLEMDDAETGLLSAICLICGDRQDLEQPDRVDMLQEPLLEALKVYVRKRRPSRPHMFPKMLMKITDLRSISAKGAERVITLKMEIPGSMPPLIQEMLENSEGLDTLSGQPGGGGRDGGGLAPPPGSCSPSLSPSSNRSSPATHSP
# Sequence of CCAAT/enhancer-binding protein beta (Homo sapiens) (P17676 whole entry, looked up): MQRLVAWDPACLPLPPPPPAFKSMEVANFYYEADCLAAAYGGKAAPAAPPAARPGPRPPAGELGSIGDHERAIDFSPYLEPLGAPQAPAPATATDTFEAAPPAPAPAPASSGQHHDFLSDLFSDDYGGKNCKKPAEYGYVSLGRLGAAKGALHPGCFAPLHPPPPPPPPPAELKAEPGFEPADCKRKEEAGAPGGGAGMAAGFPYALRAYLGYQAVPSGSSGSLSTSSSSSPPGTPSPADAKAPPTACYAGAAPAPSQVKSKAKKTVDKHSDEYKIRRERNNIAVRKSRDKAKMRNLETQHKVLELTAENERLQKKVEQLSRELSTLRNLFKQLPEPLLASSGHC
smiles,measurement,setting,value
COC(=O)CC(C)CCC=C(C)C (stereo unspecified),outcome,[1],inactive
same,outcome,[2],inactive
same,outcome,[3],inactive
same,outcome,[4],inactive
same,outcome,[5],inactive
same,outcome,[6],inactive
same,outcome,[7],inactive
same,outcome,[8],inactive
same,outcome,[9],inactive
same,outcome,[10],inactive
same,outcome,[11],inactive
same,outcome,[12],inactive
same,outcome,[13],inactive
same,outcome,[14],inactive
same,outcome,[15],inactive
same,outcome,[16],inactive
same,outcome,[17],inactive
same,outcome,[18],inactive
same,outcome,[19],inactive
COc1nccnc1CC(C)C,outcome,[1],inactive
same,outcome,[2],inactive
same,outcome,[3],inactive
same,outcome,[4],inactive
same,outcome,[5],inactive
same,outcome,[6],inactive
same,outcome,[7],inactive
same,outcome,[8],inactive
same,outcome,[9],inactive
same,outcome,[10],inactive
same,outcome,[11],inactive
same,outcome,[12],inactive
same,outcome,[13],inactive
same,outcome,[14],inactive
same,outcome,[16],inactive
same,outcome,[17],inactive
same,outcome,[18],inactive
same,outcome,[19],inactive
O=C(O)C1CCC(C(=O)O)CC1 (stereo unspecified),outcome,[1],inactive
same,outcome,[2],inactive
same,outcome,[3],inactive
same,outcome,[4],inactive
same,outcome,[6],inactive
same,outcome,[7],inactive
same,outcome,[20],inactive
same,outcome,[8],inactive
same,outcome,[9],inactive
same,outcome,[10],inactive
same,outcome,[11],inactive
same,outcome,[12],inactive
same,outcome,[13],inactive
same,outcome,[15],inactive
same,outcome,[16],inactive
same,outcome,[17],inactive
same,outcome,[18],inactive
same,outcome,[19],inactive
CCCCCCO,outcome,[1],inactive
same,outcome,[2],inactive
same,outcome,[3],inactive
same,outcome,[4],inactive
same,outcome,[6],inactive
same,outcome,[7],inactive
same,outcome,[20],inactive
same,outcome,[8],inactive
same,outcome,[9],inactive
same,outcome,[10],inactive
same,outcome,[11],inactive
same,outcome,[12],inactive
same,outcome,[13],inactive
same,outcome,[14],inactive
same,outcome,[15],inactive
same,outcome,[16],inactive
same,outcome,[18],inactive
same,outcome,[19],inactive
COC(OC)(C(=O)c1ccccc1)c1ccccc1,outcome,[1],inactive
same,outcome,[2],inactive
same,outcome,[3],inactive
same,outcome,[4],inactive
same,outcome,[6],inactive
same,outcome,[7],inactive
same,outcome,[20],inactive
same,outcome,[8],inactive
same,outcome,[9],inactive
same,outcome,[10],inactive
same,outcome,[11],inactive
same,outcome,[12],inactive
same,AC50,[13],35.1 µM (active)
same,outcome,[16],inactive
same,outcome,[17],inactive
same,outcome,[18],inactive
same,outcome,[19],inactive
CC1=CP(=O)(c2ccccc2)CC1 (stereo unspecified),outcome,[1],inactive
same,outcome,[2],inactive
same,outcome,[3],inactive
same,outcome,[4],inactive
same,outcome,[6],inactive
same,outcome,[7],inactive
same,outcome,[20],inactive
same,outcome,[8],inactive
same,outcome,[9],inactive
same,outcome,[10],inactive
same,outcome,[11],inactive
same,outcome,[13],inactive
same,outcome,[14],inactive
same,outcome,[15],inactive
same,outcome,[16],inactive
same,outcome,[17],inactive
same,outcome,[18],inactive
C=C[Si](OCCOC)(OCCOC)OCCOC,outcome,[1],inactive
same,outcome,[2],inactive
same,outcome,[3],inactive
same,outcome,[5],inactive
same,outcome,[6],inactive
same,outcome,[7],inactive
same,outcome,[20],inactive
same,outcome,[8],inactive
same,outcome,[9],inactive
same,outcome,[10],inactive
same,outcome,[11],inactive
same,outcome,[12],inactive
same,outcome,[13],inactive
same,outcome,[15],inactive
same,outcome,[16],inactive
same,outcome,[17],inactive
same,outcome,[18],inactive
C=C(C)C(=O)OCCCCCCCCCCCC,outcome,[1],inactive
same,outcome,[2],inactive
same,outcome,[3],inactive
same,outcome,[5],inactive
same,outcome,[6],inactive
same,outcome,[7],inactive
same,outcome,[20],inactive
same,outcome,[8],inactive
same,outcome,[9],inactive
same,outcome,[10],inactive
same,outcome,[11],inactive
same,outcome,[13],inactive
same,outcome,[14],inactive
same,outcome,[15],inactive
same,outcome,[17],inactive
same,outcome,[18],inactive
same,outcome,[19],inactive
